JMJD2A Tudor inh – blocks the human JMJD2A Tudor domain; O75164; AlphaScreen JMJD2A-Tudor / H3K4me3 peptide binding; Potency, µM (top dose mostly 114 µM), usual class: inhibitors; 4.4% of 390,000 active; AID 504339; note: nearly all actives have a fitted effect of over 50% in size
HP1b chromo inh – blocks HP1-beta chromodomain binding to methylated histone tails. Potency, µM (top dose mostly 114 µM), usual class: inhibitors. P83916. AlphaScreen HP1-beta / biotin-H3K9me3 peptide binding. 0.56% of 390,000 active; note: nearly all actives have a fitted effect of over 70% in size
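AlphaScreen: HP1-beta (50 nM) preformed 30 min with biotin-H3(1-18)K9me3 peptide (50 nM) in PBS pH 7.4, 0.01% Tween-20. Compound added for 30 min at RT, then streptavidin donor/nickel chelate acceptor beads (10 ug/mL) for 30 min.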
G9a block – inhibitors of human histone lysine methyltransferase G9a; Q96KQ7; G9a H3K9 monomethylation, AlphaScreen, 2 h; Potency, µM (series often up to 102 µM), usual class: inhibitors; 8.8% of 350,000 active; note: nearly all actives have a fitted effect of over 75% in size
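Using a bead-based AlphaScreen, monomethylated H3K9 product from 2 h room-temperature reactions (G9a 20 nM, peptide 500 nM, SAM 20 uM) was detected with 0.5 ug/mL rabbit anti-H3K9me1 antibody.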
CtBP-E1A blk – inhibitors of CtBP/E1A interaction. activity change, % (concentration not given with the values). 0.49% of 340,000 active. AlphaScreen GST-E1A/His-CtBP binding, 1536-well; stronger effect = lower value; in the data active = activity change below about -65%; inconclusive = mostly about -30% to -63%
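GST-E1A and His-tagged CtBP (125 nM each as 5X stock) were preincubated with pin-transferred compound for 2 h at 37 °C in the dark, then glutathione donor and nickel acceptor beads were added for 1 h before AlphaScreen reading.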
BAZ2B inh – blocks human BAZ2B; 4.4% of 360,000 active; AlphaScreen BAZ2B-H3K14Ac peptide displacement; Q9UIF8; AID 504333; Potency, µM (titrated, usually from 114 µM), actives largely listed as inhibitors; note: nearly all actives have a fitted effect of over 60% in size
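Protein-peptide AlphaScreen: BAZ2B 50 nM, b-H3K14Ac 50 nM, 1x PBS pH 7.4 + 0.01% Tween-20. Preincubation 30 min RT; cpd 30 min RT (top 110 uM); beads 20 min RT, light-protected.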
Six1-Eya2 blk – Six1/Eya2 interaction inhibition; AlphaScreen GST-Six1/His-Eya2 binding, biochemical; stronger effect = lower value; activity change, % (concentration not given with the values); 0.56% of 360,000 active; AID 651725; in the data active = activity change below about -65%; inconclusive = mostly about -30% to -63%
Target sequence (O00167 whole entry, looked up): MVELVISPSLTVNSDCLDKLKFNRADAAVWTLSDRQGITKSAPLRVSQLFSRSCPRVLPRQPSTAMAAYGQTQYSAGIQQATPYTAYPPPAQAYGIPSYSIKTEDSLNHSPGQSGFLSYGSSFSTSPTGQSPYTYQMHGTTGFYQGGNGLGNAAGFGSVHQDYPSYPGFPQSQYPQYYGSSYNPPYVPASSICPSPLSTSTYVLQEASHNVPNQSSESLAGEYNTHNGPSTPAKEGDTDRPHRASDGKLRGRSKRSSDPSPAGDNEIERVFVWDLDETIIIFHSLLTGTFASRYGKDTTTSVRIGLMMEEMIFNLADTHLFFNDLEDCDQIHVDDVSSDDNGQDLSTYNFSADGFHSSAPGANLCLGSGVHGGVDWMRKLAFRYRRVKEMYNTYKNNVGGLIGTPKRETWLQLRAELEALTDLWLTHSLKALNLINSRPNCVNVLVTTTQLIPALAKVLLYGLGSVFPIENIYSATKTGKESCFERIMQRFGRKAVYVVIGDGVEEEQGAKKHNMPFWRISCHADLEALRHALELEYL
Target sequence (Q15475 whole entry, looked up): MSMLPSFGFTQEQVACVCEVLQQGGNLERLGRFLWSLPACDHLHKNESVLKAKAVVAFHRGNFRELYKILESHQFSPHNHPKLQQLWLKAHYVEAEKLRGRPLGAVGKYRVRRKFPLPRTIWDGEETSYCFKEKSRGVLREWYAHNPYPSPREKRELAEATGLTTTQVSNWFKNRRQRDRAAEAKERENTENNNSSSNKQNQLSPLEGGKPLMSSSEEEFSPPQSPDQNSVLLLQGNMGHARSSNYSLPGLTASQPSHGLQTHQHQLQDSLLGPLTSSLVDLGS
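Compounds are tested against tagged Six1 and Eya2 proteins bridged by glutathione donor and nickel acceptor beads; after a one-hour incubation at 37 °C without light, AlphaScreen emission is recorded.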
Large screens that a line does not name were inactive. Only some compounds are listed: those with a hit (about 10% of all), similar ones and a draw of the others. Unless noted, calls come from the whole dose curve; as a rule, active = well fitted inhibition curve with a large enough effect; inconclusive = small, poorly fitted or top-dose-only effect; inactive = no such curve, though single readings can be large or run the other way.

COc1cc(C2CC(=O)Nc3ccc4ccccc4c32)ccc1OC(=O)C(C)C (centres undefined)	JMJD2A Tudor inh inconclusive, G9a block inconclusive, BAZ2B inh inconclusive (no result: CtBP-E1A blk, Six1-Eya2 blk)
CCCc1ccc(C(=O)NNc2cc(Cl)ccc2Cl)cc1	G9a block inconclusive
CSc1nc2ccc(Nc3nc(N4CCOCC4)nc(N4CCOCC4)n3)cc2s1	G9a block 16µM
COc1ccc(NC(=O)/C=C/c2ccc(C)o2)cc1S(=O)(=O)N1CCOCC1	G9a block 6.3µM, BAZ2B inh inconclusive
COc1ccc(NC(=O)c2c(Nc3ccccc3)sc(C(=O)c3ccc(F)cc3)c2N)cc1	JMJD2A Tudor inh 45µM, G9a block inconclusive, BAZ2B inh inconclusive
Cc1nc2sc(C(c3cccs3)N3CCN(C(=O)c4ccco4)CC3)c(O)n2n1 (centres undefined)	G9a block 39.8µM
COc1ccccc1OCCCOc1ccc(C)cc1Br	none
c1ccc(Cn2nnnc2C(c2cccs2)N2CCSCC2)cc1 (centres undefined)	none
O=C(Cn1cnc2c(nc3n2CCCCC3)c1=O)Nc1ccc(F)cc1	none (no result: CtBP-E1A blk, Six1-Eya2 blk)
CSc1nnc(-c2cc3c(-c4ccccc4)nn(C)c3s2)n1C	CtBP-E1A blk -74, BAZ2B inh inconclusive, Six1-Eya2 blk -74
CCCCOc1ccc(-c2nn(-c3ccccc3)cc2C2NC(=O)NC(C)=C2C(=O)OCC)cc1 (centres undefined)	G9a block inconclusive (no result: CtBP-E1A blk, Six1-Eya2 blk)
CCOc1ccccc1-c1nnc2n1N=C(c1cc(OC)cc(OC)c1)CS2	none (no result: HP1b chromo inh, G9a block, CtBP-E1A blk, BAZ2B inh, Six1-Eya2 blk)
O=C(CNC(=O)c1ccc2c(c1)OCO2)Nc1ncccc1O	JMJD2A Tudor inh 56µM, G9a block inconclusive, BAZ2B inh inconclusive
Cc1c(NC(=O)Nc2ccc(Cl)c(Cl)c2)sc(=S)n1C	JMJD2A Tudor inh inconclusive (no result: G9a block, BAZ2B inh)
O=C(COC(=O)/C=C/c1ccco1)NCc1ccccc1Cl	G9a block 44.7µM
O=C(Nc1ccccc1Cl)C1CCN(c2nc3ccccc3[nH]2)CC1	none (no result: CtBP-E1A blk, Six1-Eya2 blk)
CC(C)Nc1nc(NC(C)C)nc(OCCOC(=O)c2ccccc2)n1	none
O=C(CCNC(=O)c1ccc([N+](=O)[O-])cc1)NCC1COc2ccccc2O1 (centres undefined)	G9a block 50.1µM
COc1ccc(C2C(C(=O)c3ccco3)=C(O)C(=O)N2CCN2CCOCC2)c(OC)c1 (centres undefined)	JMJD2A Tudor inh inconclusive, G9a block 35µM
CC(CNC(=O)c1cc2ccccn2n1)c1ccccc1 (centres undefined)	none (no result: CtBP-E1A blk, Six1-Eya2 blk)
O=C(O)c1ccc(N2CC3CC(C2)c2cccc(=O)n2C3)c(NC(=S)Nc2ccc(Cl)cc2Cl)c1 (centres undefined)	HP1b chromo inh inconclusive, G9a block 10µM
CC(C)C(=O)NC(=S)Nc1ccccn1	JMJD2A Tudor inh inconclusive, G9a block 56µM
COc1ccc2nc(N(Cc3cccnc3)C(=O)c3ccco3)sc2c1	none (no result: CtBP-E1A blk, Six1-Eya2 blk)
CC(Oc1cccc(Br)c1)C(=O)NNC(=O)c1ccccn1 (centres undefined)	CtBP-E1A blk inconclusive, Six1-Eya2 blk inconclusive (no result: G9a block, BAZ2B inh)
COc1cccc(CNC(=O)c2cc3c(C)nc4ccccc4c3o2)c1	G9a block inconclusive, CtBP-E1A blk -65.6, Six1-Eya2 blk inconclusive
COc1cc(OC)c(NC(=O)NCc2ccc3c(c2)CCN3C(=O)c2ccccc2)cc1Cl	none (no result: CtBP-E1A blk, Six1-Eya2 blk)
CC(=O)c1ccc(N2CCN(C(=O)CCCCn3c(=O)[nH]c4ccccc4c3=O)CC2)cc1	none (no result: CtBP-E1A blk, Six1-Eya2 blk)
CSc1nsc(SCC(=O)Nc2ccc(O)c(C(=O)O)c2)n1	G9a block 40µM
CCN(CC)CCc1c(C)[nH]c(C(=O)OCc2ccccc2)c1C	G9a block 79µM, BAZ2B inh inconclusive
COc1ccc(N2CCN(S(=O)(=O)c3ccc4c(c3)CCCN4C(C)=O)CC2)cc1	G9a block inconclusive (no result: CtBP-E1A blk, Six1-Eya2 blk)
CC1CCC(NC(=O)COC(=O)C2=NN(c3ccccc3)C(=O)CC2)CC1 (centres undefined)	G9a block inconclusive
COc1ccc(CNc2nc(-c3c(C)noc3C)nc3ccccc23)c(OC)c1	none (no result: JMJD2A Tudor inh, HP1b chromo inh, CtBP-E1A blk, BAZ2B inh, Six1-Eya2 blk)
COc1ccc(-c2nnc3n2N=C(c2c(OC)cccc2OC)CS3)cc1OC	none (no result: HP1b chromo inh, G9a block, CtBP-E1A blk, BAZ2B inh, Six1-Eya2 blk)
Cc1ccc(C(C)C)c(OCC(O)CN(C)Cc2ccccc2)c1 (centres undefined)	none
CCOc1ccc(C(C(=O)NC2CCCC2)N(CCCO)C(=O)c2ccc(-c3ccccc3)[nH]2)cc1 (centres undefined)	JMJD2A Tudor inh inconclusive, G9a block 50µM, BAZ2B inh inconclusive (no result: CtBP-E1A blk)
O=C(NN1C(=O)/C(=C/C=C/c2ccccc2)SC1=S)c1ccncc1	G9a block 44.7µM

Source: PubChem BioAssay
